Laboratory results as given in article PMC7862700, “An all-to-all approach to the identification of sequence-specific readers for epigenetic DNA modifications on cytosine”.

Columns and labels:
Experiment in all cases: DAPPL (digital affinity profiling via proximity ligation, sequencing); 10 mM Tris-HCl pH 7.5, 50 mM NaCl, 1 mM DTT, 4% glycerol, room temperature, 30 min; GST-TFs on glutathione beads, 16-mer random dsDNA library, 0.1% formaldehyde crosslink after washing; high values mean tight binding
FLI1 = target: T1, FLI1 (Homo sapiens, UniProt Q01543 1-452); conditions: protein: recombinant; tags: N-terminal GST; dsDNA, one strand shown
T1 sequence: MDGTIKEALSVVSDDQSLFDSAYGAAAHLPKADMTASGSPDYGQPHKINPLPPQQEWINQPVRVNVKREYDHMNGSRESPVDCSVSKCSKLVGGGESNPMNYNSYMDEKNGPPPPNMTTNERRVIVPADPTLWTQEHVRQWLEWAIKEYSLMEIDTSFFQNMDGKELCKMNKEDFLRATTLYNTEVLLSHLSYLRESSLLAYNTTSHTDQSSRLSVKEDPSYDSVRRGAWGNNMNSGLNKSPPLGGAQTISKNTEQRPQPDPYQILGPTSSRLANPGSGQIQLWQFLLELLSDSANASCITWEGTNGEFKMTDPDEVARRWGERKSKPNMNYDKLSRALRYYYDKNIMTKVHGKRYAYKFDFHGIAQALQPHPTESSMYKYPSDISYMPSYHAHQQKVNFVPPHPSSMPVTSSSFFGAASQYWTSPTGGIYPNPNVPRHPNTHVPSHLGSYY
In short: (§1)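 The binding signal reported is, for every hexamer, its read frequency for a factor over its read frequency for the tag-only sample. Reads came from pools of yeast-expressed, GST-fused human transcription factors on glutathione beads, barcoded with DNA and mixed with that sample, which were incubated with 200 nmole of a random double-stranded 16-mer DNA library in Tris/NaCl/DTT/glycerol buffer at room temperature for 30 min. After washing, the pools were crosslinked with 0.1% formaldehyde, proximity-ligated with BsaI/T4 ligase for 1 h at 37 °C, PCR-amplified and sequenced on an Illumina NextSeq500.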

ELK1 = target: T2, ELK1 (Homo sapiens, UniProt P19419 1-428); conditions: protein: recombinant; tags: N-terminal GST; dsDNA, one strand shown
T2 sequence: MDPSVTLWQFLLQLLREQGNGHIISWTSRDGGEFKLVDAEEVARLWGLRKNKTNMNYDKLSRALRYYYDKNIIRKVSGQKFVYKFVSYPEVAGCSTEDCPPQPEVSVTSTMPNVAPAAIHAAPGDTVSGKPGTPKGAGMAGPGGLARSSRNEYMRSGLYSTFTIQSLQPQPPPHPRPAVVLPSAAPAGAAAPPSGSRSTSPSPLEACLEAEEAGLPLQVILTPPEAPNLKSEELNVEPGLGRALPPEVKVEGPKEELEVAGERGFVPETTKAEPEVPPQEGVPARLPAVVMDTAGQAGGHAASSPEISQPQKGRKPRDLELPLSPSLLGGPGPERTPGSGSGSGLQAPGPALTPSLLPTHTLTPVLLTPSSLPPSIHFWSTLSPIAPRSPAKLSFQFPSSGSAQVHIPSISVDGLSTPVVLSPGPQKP
In short: as §1

GABPA = target: T3, GABPA (Homo sapiens, UniProt Q06546 1-454); conditions: protein: recombinant; tags: N-terminal GST; dsDNA, one strand shown
T3 sequence: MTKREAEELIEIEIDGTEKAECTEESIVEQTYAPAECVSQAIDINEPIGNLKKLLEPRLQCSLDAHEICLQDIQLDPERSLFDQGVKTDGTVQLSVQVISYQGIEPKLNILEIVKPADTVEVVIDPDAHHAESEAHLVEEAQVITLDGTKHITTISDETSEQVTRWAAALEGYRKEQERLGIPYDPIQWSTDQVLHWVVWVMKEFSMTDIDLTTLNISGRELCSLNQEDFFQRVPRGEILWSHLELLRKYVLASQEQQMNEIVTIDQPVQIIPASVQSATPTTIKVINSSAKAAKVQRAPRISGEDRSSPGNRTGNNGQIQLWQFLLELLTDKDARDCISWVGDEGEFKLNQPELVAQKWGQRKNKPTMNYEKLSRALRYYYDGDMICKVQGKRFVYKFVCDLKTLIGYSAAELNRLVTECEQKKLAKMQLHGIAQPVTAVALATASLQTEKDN
In short: as §1

ERG = target: T4, ERG (Homo sapiens, UniProt P11308 1-479); conditions: protein: recombinant; tags: N-terminal GST; dsDNA, one strand shown
T4 sequence: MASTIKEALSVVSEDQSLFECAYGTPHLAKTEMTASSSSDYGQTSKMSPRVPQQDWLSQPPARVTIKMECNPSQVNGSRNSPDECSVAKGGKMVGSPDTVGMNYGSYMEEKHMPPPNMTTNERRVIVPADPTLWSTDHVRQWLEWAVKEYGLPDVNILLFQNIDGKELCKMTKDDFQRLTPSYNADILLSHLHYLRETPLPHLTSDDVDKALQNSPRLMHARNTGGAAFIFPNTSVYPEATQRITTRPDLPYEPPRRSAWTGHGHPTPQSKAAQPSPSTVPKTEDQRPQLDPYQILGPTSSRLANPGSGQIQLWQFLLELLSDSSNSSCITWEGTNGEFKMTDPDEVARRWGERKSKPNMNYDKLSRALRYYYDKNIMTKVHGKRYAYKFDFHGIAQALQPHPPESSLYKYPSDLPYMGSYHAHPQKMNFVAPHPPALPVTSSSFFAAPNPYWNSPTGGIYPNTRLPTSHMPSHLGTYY
In short: as §1

ELF1 = ELF1 (Homo sapiens, UniProt P32519 1-619); conditions: protein: recombinant; tags: N-terminal GST; dsDNA, one strand shown
Sequence of ELF1 (P32519 whole entry): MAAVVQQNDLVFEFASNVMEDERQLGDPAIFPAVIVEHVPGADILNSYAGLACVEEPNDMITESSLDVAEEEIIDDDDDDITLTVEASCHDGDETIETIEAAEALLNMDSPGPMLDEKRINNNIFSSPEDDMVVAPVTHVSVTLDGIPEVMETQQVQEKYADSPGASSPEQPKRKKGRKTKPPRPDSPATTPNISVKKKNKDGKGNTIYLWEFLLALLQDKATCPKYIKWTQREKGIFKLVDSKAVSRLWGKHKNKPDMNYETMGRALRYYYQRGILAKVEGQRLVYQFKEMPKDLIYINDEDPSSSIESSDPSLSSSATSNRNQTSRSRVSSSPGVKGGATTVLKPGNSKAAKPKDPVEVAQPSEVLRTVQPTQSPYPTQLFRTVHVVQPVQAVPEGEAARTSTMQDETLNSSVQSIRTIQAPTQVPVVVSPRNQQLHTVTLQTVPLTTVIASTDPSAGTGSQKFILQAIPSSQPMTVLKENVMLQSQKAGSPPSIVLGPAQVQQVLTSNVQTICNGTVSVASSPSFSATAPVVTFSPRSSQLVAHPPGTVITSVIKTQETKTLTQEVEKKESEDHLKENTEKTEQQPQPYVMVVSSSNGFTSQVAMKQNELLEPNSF
In short: as §1

EHF = target: T5, EHF (Homo sapiens, UniProt Q9NZC4 1-300); conditions: protein: recombinant; tags: N-terminal GST; dsDNA, one strand shown
T5 sequence: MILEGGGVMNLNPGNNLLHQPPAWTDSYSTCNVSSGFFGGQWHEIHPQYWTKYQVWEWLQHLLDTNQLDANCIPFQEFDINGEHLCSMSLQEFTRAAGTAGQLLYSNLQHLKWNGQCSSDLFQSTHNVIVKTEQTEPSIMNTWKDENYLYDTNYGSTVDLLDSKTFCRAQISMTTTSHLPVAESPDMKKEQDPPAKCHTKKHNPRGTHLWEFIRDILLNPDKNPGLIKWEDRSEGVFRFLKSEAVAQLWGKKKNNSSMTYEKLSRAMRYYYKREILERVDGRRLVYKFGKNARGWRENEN
In short: as §1

SPI1 = SPI1 (Homo sapiens, UniProt P17947 1-270); conditions: protein: recombinant; tags: N-terminal GST; dsDNA, one strand shown
In short: as §1

ELK3 = target: T6, ELK3 (Homo sapiens, UniProt P41970 1-407); conditions: protein: recombinant; tags: N-terminal GST; dsDNA, one strand shown
T6 sequence: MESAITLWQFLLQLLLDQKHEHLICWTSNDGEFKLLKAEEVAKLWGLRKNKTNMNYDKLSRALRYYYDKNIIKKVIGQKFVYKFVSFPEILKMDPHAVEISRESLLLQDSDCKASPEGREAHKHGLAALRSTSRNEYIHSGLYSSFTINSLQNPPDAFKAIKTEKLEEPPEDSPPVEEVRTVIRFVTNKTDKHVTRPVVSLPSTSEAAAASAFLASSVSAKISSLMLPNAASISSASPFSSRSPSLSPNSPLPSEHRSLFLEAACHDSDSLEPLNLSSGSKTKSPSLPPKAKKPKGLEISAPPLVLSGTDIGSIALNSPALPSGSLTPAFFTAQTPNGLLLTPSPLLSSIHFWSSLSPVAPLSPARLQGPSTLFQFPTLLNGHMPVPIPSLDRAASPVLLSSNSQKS
In short: as §1

FEV = target: T7, FEV (Homo sapiens, UniProt Q99581 1-238); conditions: protein: recombinant; tags: N-terminal GST; dsDNA, one strand shown
T7 sequence: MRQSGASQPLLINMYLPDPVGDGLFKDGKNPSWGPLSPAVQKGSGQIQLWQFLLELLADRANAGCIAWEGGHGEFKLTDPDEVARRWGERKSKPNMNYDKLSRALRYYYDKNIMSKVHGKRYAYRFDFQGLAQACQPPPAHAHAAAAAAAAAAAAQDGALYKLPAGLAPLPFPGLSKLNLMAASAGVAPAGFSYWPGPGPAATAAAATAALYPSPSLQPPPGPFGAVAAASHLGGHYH
In short: as §1

ETV5 = ETV5 (Homo sapiens, UniProt P41161 1-510); conditions: protein: recombinant; tags: N-terminal GST; dsDNA, one strand shown
Sequence of ETV5 (P41161 whole entry): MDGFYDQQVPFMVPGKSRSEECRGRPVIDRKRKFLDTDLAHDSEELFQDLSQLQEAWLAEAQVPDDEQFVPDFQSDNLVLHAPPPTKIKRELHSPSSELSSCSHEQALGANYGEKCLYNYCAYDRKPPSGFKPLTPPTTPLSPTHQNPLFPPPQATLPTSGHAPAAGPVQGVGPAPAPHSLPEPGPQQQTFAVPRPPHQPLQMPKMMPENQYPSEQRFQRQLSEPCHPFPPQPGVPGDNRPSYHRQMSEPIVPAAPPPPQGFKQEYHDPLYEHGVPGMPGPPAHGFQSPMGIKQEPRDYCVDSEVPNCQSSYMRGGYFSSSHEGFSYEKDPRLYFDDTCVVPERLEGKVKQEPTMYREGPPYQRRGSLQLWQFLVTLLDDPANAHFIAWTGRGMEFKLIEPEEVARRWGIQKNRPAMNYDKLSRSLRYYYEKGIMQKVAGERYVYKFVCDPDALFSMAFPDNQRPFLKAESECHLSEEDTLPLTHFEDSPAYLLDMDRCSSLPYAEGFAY
In short: as §1

HSF1 = HSF1 (Homo sapiens, UniProt Q00613 1-529); conditions: protein: recombinant; tags: N-terminal GST; chain copies: 3; dsDNA, one strand shown
Sequence of HSF1 (Q00613 whole entry): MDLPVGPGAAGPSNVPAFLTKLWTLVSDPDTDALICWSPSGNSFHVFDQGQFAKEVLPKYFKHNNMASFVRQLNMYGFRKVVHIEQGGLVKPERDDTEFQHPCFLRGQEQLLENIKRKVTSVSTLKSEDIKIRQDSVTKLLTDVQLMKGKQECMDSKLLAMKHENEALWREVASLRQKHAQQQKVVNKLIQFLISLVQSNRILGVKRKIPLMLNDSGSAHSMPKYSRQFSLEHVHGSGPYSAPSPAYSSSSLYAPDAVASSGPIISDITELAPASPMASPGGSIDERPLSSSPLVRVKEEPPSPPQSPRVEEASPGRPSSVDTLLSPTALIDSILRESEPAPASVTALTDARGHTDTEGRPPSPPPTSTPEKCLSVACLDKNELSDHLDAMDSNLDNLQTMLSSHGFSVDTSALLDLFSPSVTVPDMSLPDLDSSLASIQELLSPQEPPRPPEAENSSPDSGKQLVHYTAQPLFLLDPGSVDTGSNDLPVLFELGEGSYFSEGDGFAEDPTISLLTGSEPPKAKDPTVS
In short: as §1

SPIC = target: T8, SPIC (Homo sapiens, UniProt Q8N5J4 1-248); conditions: protein: recombinant; tags: N-terminal GST; dsDNA, one strand shown
T8 sequence: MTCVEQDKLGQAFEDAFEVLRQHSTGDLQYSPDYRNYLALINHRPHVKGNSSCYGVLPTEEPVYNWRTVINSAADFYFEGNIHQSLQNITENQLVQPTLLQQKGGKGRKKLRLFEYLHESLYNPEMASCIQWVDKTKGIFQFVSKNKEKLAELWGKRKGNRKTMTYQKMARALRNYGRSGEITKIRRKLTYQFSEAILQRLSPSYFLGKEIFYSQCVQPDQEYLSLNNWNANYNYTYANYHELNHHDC
In short: as §1

ELF4 = ELF4 (Homo sapiens, UniProt Q99607 1-663); conditions: protein: recombinant; tags: N-terminal GST; dsDNA, one strand shown
Sequence of ELF4 (Q99607 whole entry): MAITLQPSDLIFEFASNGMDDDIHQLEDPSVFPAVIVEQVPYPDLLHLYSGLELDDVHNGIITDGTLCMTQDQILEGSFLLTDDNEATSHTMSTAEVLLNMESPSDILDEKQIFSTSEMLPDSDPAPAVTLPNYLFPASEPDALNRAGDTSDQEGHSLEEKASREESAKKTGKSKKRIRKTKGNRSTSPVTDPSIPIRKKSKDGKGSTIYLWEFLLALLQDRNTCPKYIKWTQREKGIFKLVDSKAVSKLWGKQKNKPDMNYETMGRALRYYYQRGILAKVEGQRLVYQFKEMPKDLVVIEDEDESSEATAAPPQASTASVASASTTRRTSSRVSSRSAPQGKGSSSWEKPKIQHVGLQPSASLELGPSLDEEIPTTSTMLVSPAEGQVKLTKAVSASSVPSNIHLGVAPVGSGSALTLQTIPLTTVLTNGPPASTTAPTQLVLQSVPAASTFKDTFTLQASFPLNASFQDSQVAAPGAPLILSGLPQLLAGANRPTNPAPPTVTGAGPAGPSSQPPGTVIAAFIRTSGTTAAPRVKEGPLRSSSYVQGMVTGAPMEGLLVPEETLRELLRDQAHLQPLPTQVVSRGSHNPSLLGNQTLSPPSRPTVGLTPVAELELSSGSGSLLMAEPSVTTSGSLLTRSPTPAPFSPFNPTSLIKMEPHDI
In short: as §1

ELK4 = target: T9, ELK4 (Homo sapiens, UniProt P28324-2 1-405); conditions: protein: recombinant; tags: N-terminal GST; dsDNA, one strand shown
T9 sequence: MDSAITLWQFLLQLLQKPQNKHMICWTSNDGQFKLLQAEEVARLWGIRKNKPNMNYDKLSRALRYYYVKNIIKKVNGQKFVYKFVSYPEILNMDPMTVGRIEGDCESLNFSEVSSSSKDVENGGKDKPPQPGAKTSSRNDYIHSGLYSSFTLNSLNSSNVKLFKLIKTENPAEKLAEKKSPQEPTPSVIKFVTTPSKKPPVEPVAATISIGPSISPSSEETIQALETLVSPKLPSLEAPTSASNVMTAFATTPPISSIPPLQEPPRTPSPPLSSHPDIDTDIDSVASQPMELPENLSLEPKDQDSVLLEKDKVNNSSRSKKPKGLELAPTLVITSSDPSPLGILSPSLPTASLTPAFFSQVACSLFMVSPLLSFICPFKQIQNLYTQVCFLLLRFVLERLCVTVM
In short: as §1

ETV2 = target: T10, ETV2 (Homo sapiens, UniProt O00321 1-342); conditions: protein: recombinant; tags: N-terminal GST; dsDNA, one strand shown
T10 sequence: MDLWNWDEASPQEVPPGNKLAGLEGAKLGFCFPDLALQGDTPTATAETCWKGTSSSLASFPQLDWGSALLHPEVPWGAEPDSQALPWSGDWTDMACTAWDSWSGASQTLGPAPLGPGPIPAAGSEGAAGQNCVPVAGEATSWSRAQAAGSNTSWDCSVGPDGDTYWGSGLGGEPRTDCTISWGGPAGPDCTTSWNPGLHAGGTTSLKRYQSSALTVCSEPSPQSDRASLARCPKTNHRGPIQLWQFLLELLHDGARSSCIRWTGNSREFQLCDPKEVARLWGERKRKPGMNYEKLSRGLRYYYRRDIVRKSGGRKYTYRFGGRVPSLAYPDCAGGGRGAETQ
In short: as §1

ELF3 = target: T11, ELF3 (Homo sapiens, UniProt P78545 1-371); conditions: protein: recombinant; tags: N-terminal GST; dsDNA, one strand shown
T11 sequence: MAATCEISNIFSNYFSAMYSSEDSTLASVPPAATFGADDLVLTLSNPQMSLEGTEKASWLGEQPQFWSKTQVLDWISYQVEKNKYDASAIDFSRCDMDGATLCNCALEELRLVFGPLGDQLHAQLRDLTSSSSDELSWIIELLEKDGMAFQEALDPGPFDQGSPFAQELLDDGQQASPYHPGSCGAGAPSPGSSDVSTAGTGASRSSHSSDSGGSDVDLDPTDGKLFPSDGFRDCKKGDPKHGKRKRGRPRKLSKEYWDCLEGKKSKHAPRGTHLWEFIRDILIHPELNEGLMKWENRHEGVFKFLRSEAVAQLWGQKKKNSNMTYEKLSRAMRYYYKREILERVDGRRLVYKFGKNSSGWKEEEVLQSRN
In short: as §1

CRX = CRX (Homo sapiens, UniProt O43186 1-299); conditions: protein: recombinant; tags: N-terminal GST; dsDNA, one strand shown
Sequence of CRX (O43186 whole entry): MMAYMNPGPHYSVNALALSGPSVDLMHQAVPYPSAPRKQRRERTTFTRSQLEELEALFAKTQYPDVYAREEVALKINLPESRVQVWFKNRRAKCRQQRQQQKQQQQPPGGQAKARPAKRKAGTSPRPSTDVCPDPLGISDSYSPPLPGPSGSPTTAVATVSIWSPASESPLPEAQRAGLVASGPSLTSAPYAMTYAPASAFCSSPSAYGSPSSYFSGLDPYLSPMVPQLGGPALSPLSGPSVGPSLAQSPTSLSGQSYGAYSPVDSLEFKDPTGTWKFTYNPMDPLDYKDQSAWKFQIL
In short: as §1

**Q.** Which results are given for TAGAAT?
**A.** binding signal (FLI1): 1.1 fold enrichment (6-mer frequency, TF over GST control); binding signal (ELK1): 1.06 fold enrichment (6-mer frequency, TF over GST control); binding signal (GABPA): 1.03 fold enrichment (6-mer frequency, TF over GST control); binding signal (ERG): 1.03 fold enrichment (6-mer frequency, TF over GST control); binding signal (ELF1): 1.1 fold enrichment (6-mer frequency, TF over GST control); binding signal (EHF): 1.01 fold enrichment (6-mer frequency, TF over GST control); binding signal (SPI1): 1.15 fold enrichment (6-mer frequency, TF over GST control); binding signal (ELK3): 1.15 fold enrichment (6-mer frequency, TF over GST control); binding signal (FEV): 1.04 fold enrichment (6-mer frequency, TF over GST control); binding signal (ETV5): 1.03 fold enrichment (6-mer frequency, TF over GST control); binding signal (HSF1): 3.07 fold enrichment (6-mer frequency, TF over GST control); binding signal (SPIC): 1.04 fold enrichment (6-mer frequency, TF over GST control); binding signal (ELF4): 1.13 fold enrichment (6-mer frequency, TF over GST control); binding signal (ELK4): 1.14 fold enrichment (6-mer frequency, TF over GST control); binding signal (ETV2): 1.06 fold enrichment (6-mer frequency, TF over GST control); binding signal (ELF3): 1.19 fold enrichment (6-mer frequency, TF over GST control); binding signal (CRX): 1.83 fold enrichment (6-mer frequency, TF over GST control)
